Screen size: about 310,000 compounds; about 14,000 (4.5%) showed an effect of 50% or more. Effects have a minus sign here. This excerpt belongs to a sample that is enriched for strong results.
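Further: peak tail current of the secondary pulse compared with the same well before compound.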

human ether-à-go-go-related gene (hERG) potassium channel, sequence (Q12809 whole entry, looked up): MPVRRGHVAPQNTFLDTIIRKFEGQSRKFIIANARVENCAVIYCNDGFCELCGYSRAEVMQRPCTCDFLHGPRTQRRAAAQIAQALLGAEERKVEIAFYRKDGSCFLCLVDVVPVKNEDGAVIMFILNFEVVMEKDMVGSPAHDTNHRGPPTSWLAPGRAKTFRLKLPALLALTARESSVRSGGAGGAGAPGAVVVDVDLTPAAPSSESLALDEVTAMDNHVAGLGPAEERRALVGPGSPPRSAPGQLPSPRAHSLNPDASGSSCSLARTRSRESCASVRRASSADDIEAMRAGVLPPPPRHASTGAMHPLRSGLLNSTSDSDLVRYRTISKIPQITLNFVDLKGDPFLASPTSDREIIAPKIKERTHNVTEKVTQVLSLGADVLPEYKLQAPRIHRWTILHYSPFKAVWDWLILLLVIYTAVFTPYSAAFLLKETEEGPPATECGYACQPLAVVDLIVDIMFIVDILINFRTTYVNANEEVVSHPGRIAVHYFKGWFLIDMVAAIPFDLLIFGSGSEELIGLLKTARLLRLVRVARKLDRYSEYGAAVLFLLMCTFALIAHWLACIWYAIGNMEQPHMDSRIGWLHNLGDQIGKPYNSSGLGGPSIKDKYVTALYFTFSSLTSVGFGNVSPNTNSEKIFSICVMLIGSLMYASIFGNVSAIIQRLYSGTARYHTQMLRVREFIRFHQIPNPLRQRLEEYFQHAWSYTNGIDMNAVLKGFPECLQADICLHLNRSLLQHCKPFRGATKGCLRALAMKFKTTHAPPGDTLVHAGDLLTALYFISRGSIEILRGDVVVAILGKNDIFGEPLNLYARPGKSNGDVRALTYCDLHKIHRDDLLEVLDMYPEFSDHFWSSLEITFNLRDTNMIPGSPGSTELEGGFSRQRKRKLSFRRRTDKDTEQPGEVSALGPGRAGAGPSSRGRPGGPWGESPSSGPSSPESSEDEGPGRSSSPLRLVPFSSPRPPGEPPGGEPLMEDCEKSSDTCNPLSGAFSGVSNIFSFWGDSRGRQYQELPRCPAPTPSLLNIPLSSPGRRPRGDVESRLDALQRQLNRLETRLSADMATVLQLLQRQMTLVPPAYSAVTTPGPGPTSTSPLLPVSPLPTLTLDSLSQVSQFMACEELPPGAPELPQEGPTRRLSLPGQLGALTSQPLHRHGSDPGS

The test has as its target human ether-à-go-go-related gene (hERG) potassium channel (human, UniProt Q12809). The test is described as follows: primary screen, population patch clamp on CHO cells stably expressing hERG; higher = less effect of the substance.
With `CC1CC(=O)Nc2ccccc2N1S(=O)(=O)c1cccc(F)c1` (stereo not shown), the “hERG current change (%, negative = inhibition) at 10uM” value came to 9.89%.
Under `Cc1ccc(/C=C(/C#N)c2nc(CCN3C(=O)c4ccccc4C3=O)cs2)cc1` stands 21.6%; under `CC(O)(CS(=O)(=O)Cc1ccccc1)C(=O)Nc1cccc(C(F)(F)F)c1` (stereo not shown), 1.72%.
The result for `O=C(c1cccn2c(=O)c3cc(Br)ccc3nc12)N1CCC2(CC1)OCCO2` reads -37%; that for `CN(C)/C=C/C(=O)c1ccc(N2CCN(c3ncc(C(F)(F)F)cc3Cl)CC2)cc1`, -6.08%; that for `COC(C/C=C\[C@@H](O)[C@H](C)OCc1ccccc1)OC`, 25.7%.
Under `Cc1ccccc1-c1noc(CNC(=O)COc2ccccc2)n1` stands -10.4%; under `COC(=O)c1ccc(CN2CCCC(CNC(=O)Cc3ccc(OC)cc3)C2)cc1` (stereo not shown), -14.7%.
For the molecule `CCN(C(=O)c1ccccc1F)c1nc(-c2ccc(OC)cc2)cs1`, the “hERG current change (%, negative = inhibition) at 10uM” value is listed as 22.8%.
Under `COc1cc(/C=C(\C#N)c2nc3c(s2)CC(C)CC3)ccc1O` (stereo not shown) stands 10.1%.
The result for `COC(=O)c1ccc(CN2CCC(n3nccc3NC(=O)C3CCCC3)CC2)cc1` reads -67.7%; that for `Cc1sc2nc(CN3CCCC3)nc(N3CCN(S(=O)(=O)c4cccs4)CC3)c2c1C`, -70.7%; that for `CCC1Oc2ccccc2N(CC(=O)NCCC2=CCCCC2)C1=O` (stereo not shown), 3.64%.
Under `O=S(=O)(Nc1ccc(-c2nnc(SCc3ccc(Cl)cc3)o2)cc1)c1ccccc1` stands 17.8%.
As for `Cl.c1ccc(CC2=NCCN2)cc1`, the “hERG current change (%, negative = inhibition) at 10uM” value turned out to be 7.57%.
The result for `CC1CCCCN1CCNC(=O)C1CCCN(c2ncnc3c2nc2n3CCCCC2)C1` (stereo not shown) reads -14.3%; that for `Cc1c(C)c(C)c(S(=O)(=O)NCCc2ccccn2)c(C)c1C`, -7.95%; that for `CC12CCC(=O)N1C(C(=O)N1CCN(c3cccc(Cl)c3)CC1)CS2` (stereo not shown), -19.4%.
Under `O=C(Cn1nnc(-c2ccccc2NC(=O)c2ccccc2)n1)Nc1ccc2c(c1)OCCO2` stands 1.49%.
As to `CCCN(CCC)CCCNC(=O)C1CCC(CNS(=O)(=O)c2cccc3nsnc23)CC1` (stereo not shown), the “hERG current change (%, negative = inhibition) at 10uM” value was -10.1%.
The result for `Cc1nn(C(C)C(=O)NCCCN(Cc2ccccc2)C(C)C)c(=O)c2c1sc1ccccc12` (stereo not shown) reads -11.7%.
On to `Cc1nc2ccc(C(=O)N(C)CC3CCCN(CCc4ccc(Cl)cc4)C3)cc2[nH]1` (stereo not shown), for which the “hERG current change (%, negative = inhibition) at 10uM” value is reported as -61.2%.
Under `O=C(NCCc1ccccc1)/C(=N\O)c1ccccc1` stands 7.7%; under `O=c1c2ccccc2nnn1CSc1nc2ccccc2c(=O)n1Cc1ccco1`, -6.44%; under `COc1cccc(Nc2nc(N)nc(CCl)n2)c1`, 0.476%.
The result for `CCCNC(=O)c1ccc(S(=O)(=O)c2ccc(OC)cc2)c([N+](=O)[O-])c1` reads -31.2%; that for `COc1cc(-c2cc(C(=O)Nc3ccc(S(N)(=O)=O)cc3)c3ccccc3n2)cc(OC)c1OC`, 29.2%; that for `Cn1c(SCc2ccc(Cl)cc2)nnc1-c1ccc2nonc2c1`, 0.685%.
Under `Cc1sc2nnn(CC(=O)N3CCN(C(=O)c4ccco4)CC3)c(=O)c2c1C` stands -32.4%; under `O=C(O)c1ccccc1C(=O)NCCCCCCNC(=O)c1ccccc1C(=O)O`, 7.63%; under `Cc1cc(C)cc(NC(=O)C(c2ccccc2)N2CCN(CC(=O)NC3CC3)CC2)c1` (stereo not shown), -28.3%.
As to `Cc1ccc(C)c(SCC(=O)Nc2cccnc2Cl)c1`, the “hERG current change (%, negative = inhibition) at 10uM” value worked out at 0.545%.
Under `Cc1ccc(NC(=O)c2cnn(-c3ccccc3)c2NC(=O)c2ccco2)cc1` stands 2.02%.
In the case of `O=C(NC1CCCN(c2ccc(C(F)(F)F)cn2)C1)c1ccncc1` (stereo not shown), the “hERG current change (%, negative = inhibition) at 10uM” value was -69.2%.
Regarding `CC(C)n1c(SCC(=O)N2CCCC2)nc2c1c(=O)n(C)c(=O)n2C`, the “hERG current change (%, negative = inhibition) at 10uM” value is -5.03%.
Under `CC1CN(C2CCN(C(=O)COc3ccc(Cl)cc3)CC2)CC(C)O1.O=C(O)C(=O)O` (stereo not shown) stands -38%.
The result for `O=C(CCS(=O)(=O)c1cccc2nonc12)NCCc1ccccc1Cl` reads -7.38%; that for `N/C(=N\N=C\c1ccnc2ccccc12)SC1CC(=O)N(c2ccc(Br)cc2)C1=O` (stereo not shown), 0.637%; that for `O=C(N/N=C\c1cc(Br)c(Br)o1)c1cncc(Br)c1`, 7.62%.
Consider `COC(=O)CN1C(=S)N(c2ccc(OC)cc2)C(=O)/C1=C/c1cccs1`, for which the “hERG current change (%, negative = inhibition) at 10uM” value is 34%.
For `CC1(C)CC(=O)C(=Cc2cn(-c3ccccc3)nc2-c2ccccc2)C(=O)C1`, the “hERG current change (%, negative = inhibition) at 10uM” value is -24.1%.
For `COc1cc(C)c(CN2CC=C(c3ccc(F)cc3)CC2)cc1C`, the “hERG current change (%, negative = inhibition) at 10uM” value amounted to -37.2%.
Under `C=CCn1cc(C(=O)OCC)c(=O)c2ccc(F)cc21` stands 5.56%.
Under `Cc1ccc2cc(C(c3nnnn3C3CCCC3)N(Cc3cccnc3)Cc3ccco3)c(=O)[nH]c2c1` (stereo not shown) stands -77.8%.
Under `Cc1ccc(NC(=O)CSc2ccc3nnc(CCNC(=O)c4ccccc4)n3n2)c(C)c1` stands -18%; under `Cc1c(NC2=CC(=O)CCC2)c(=O)n(-c2ccccc2)n1C`, 8.37%.
Consider `CN(CC(=O)Nc1ccccc1Cl)C(=O)COC(=O)c1ccc(C(F)(F)F)cc1`, for which the “hERG current change (%, negative = inhibition) at 10uM” value is -9.53%.
Under `O=C(Nc1ccccc1)c1ccccc1Oc1ccc(C(F)(F)F)cc1[N+](=O)[O-]` stands 9.75%.
Under `COc1ccc(NC(=O)CNS(=O)(=O)c2ccc(Cl)cc2)cc1` stands 3.79%; under `COc1ccc(NC(=O)CSc2nnc(-c3ccccn3)n2N)cc1Cl`, -2.27%.
The result for `N#CCCn1cc(C(=O)Nc2ccc(C(=O)O)cc2)c(-c2cccs2)n1` reads 21%; that for `COc1ccccc1Nc1nnc(SCC(=O)N2CCCC2=O)s1`, -11.4%.
`Brc1ccc(CSc2nnc(-c3ccccn3)n2Cc2ccco2)cc1`: the “hERG current change (%, negative = inhibition) at 10uM” value was -16.8%.
Under `O=C(CNC(=O)c1ccc2c(c1)OCO2)N/N=C/c1cc(Br)ccc1O` stands 20.1%.
The result for `CCOC(=O)c1cnn(-c2ccccc2)c1NC(=O)CSc1nnc(-c2cccs2)n1CC` reads -69.5%.
The result for `CSc1ccc(S(=O)(=O)NCc2ccccc2)cc1` reads 13.1%; that for `COc1ccc(NC(=O)c2nc[nH]c2C(=O)N2CCN(c3ccccc3)CC2)cc1`, 3.64%.
As to `O=C(NC1CCN(C(=O)Nc2ccccc2)CC1)C1CCCCC1`, the “hERG current change (%, negative = inhibition) at 10uM” value is recorded as -7.88%.
Under `O=C(CSCC(=O)N1CCOCC1)Nc1ccccc1` stands -0.115%; under `CCCCC12CN3CCN(CC(C3)/C1=N\NC(=O)c1ccccc1N)C2`, -70.8%.
With `CCCc1c(C(=O)NNc2cc(C(F)(F)F)ccc2Cl)cnn1-c1ccccc1`, the “hERG current change (%, negative = inhibition) at 10uM” value was 0.78%.
In the case of `NS(=O)(=O)c1ccc(NC(NC(=O)c2cccnc2)C(Cl)(Cl)Cl)cc1` (stereo not shown), the “hERG current change (%, negative = inhibition) at 10uM” value is on record as 6.08%.
Under `CCN(CC)c1cc(C)c2cc(NC(=O)c3ccccc3OC)ccc2n1` stands -18.6%; under `Cc1ccc(NC2(C(F)(F)F)N=C(c3ccccc3)NC2=O)nc1` (stereo not shown), 18.4%.
Consider `CCOc1ccc2c(c1)C(N(CCN1CCOCC1)C(=O)Nc1ccc(OC)cc1OC)CC(C)(C)O2` (stereo not shown), for which the “hERG current change (%, negative = inhibition) at 10uM” value was -51.9%.
Take `CCOC(=O)c1c(NC(=O)CSc2nncn2C)sc(C)c1C`: the “hERG current change (%, negative = inhibition) at 10uM” value came out at -4.02%.
Under `CC(=O)c1c(C)[nH]c(C(=O)COC(=O)CN(C)S(=O)(=O)c2ccc(Cl)cc2)c1C` stands -57.8%; under `CCOC(=O)C1(Cc2ccc(Cl)cc2)CCN(C(C)CCn2cccn2)CC1` (stereo not shown), -87.2%; under `CC(C)Cc1nc2oc3c(NCc4cccnc4)ncnc3c2c2c1CCC2`, -50.8%.
Take `Cc1cc(C)nc(SCc2nc3ncccn3c2Br)n1`: the “hERG current change (%, negative = inhibition) at 10uM” value was -2.09%.
The result for `COc1cccc(CN2CCN(C3CCN(c4ccccc4C)CC3)CC2CCO)c1` (stereo not shown) reads -66.2%.
The result for `CSc1ccc(CN2CCC(n3nccc3NC(=O)C3CCOC3)CC2)cc1` (stereo not shown) reads -67.8%; that for `O=C(c1cc2ccccc2o1)N1CCC(N2CCC(C(=O)N3CCCC3)CC2)CC1`, -55.7%.
Under `Oc1c(C(c2cccs2)N2CCN(c3ccc(F)cc3)CC2)sc2ncnn12` (stereo not shown) stands -66%; under `Cc1ccc(N2CC(C(=O)NCCN3CCOCC3)CC2=O)cc1` (stereo not shown), 8.92%.
As for `NC(=O)c1ccc(NC(=O)CSc2nc3ccccc3c(=O)n2CCCN2CCOCC2)cc1`, the “hERG current change (%, negative = inhibition) at 10uM” value was -5.06%.
The result for `CCCCCCCNC(=O)C1(CC2CC(c3ccc(Cl)cc3)=NO2)CCN(C(=O)c2cc(OCC)c(OCC)c(OCC)c2)CC1` (stereo not shown) reads 17.6%.
Consider `O=C(Nc1cccc2ncccc12)c1cccc(F)c1`, for which the “hERG current change (%, negative = inhibition) at 10uM” value is -11.1%.
For `O=C(NCC(c1ccco1)N1CCc2ccccc21)c1ccccc1Br` (stereo not shown), the “hERG current change (%, negative = inhibition) at 10uM” value amounted to -29.3%.
The result for `C=C1CCC[C@]2(C)C[C@H]3OC(=O)C(CN4CCOCC4)[C@H]3C[C@@H]12` (stereo partly shown) reads 17.7%; that for `O=C(c1ccc(Br)cc1)c1cc([N+](=O)[O-])ccc1N1CCCCC1`, -25.3%.
Under `CCC(C)NC(=O)CSc1nnc(-c2ccncc2)n1-c1ccc(OC)cc1` (stereo not shown) stands -0.947%.
As to `O=S(=O)(NCCN1CCCC1)c1ccc(Cl)cc1`, the “hERG current change (%, negative = inhibition) at 10uM” value was 10.3%.
The result for `Cl.c1ccc(CSCc2cn3ccccc3n2)cc1` reads 2.98%; that for `COc1ccccc1N1CCN(C(=O)C2CC2)CC1`, 20%.
As to `CN(CC(=O)OCC(=O)c1c(N)n(C)c(=O)n(C)c1=O)S(=O)(=O)c1ccc(Cl)cc1`, the “hERG current change (%, negative = inhibition) at 10uM” value is listed as -69.3%.
The result for `COc1ccccc1N1CCN(CC(O)c2ccccc2)CC1` (stereo not shown) reads -8.46%; that for `Cc1ccc(CN2CCC(n3nccc3NC(=O)C3CCOC3)CC2)cc1` (stereo not shown), -26.8%.

The values are drawn from publication PMC4336329 (PLoS ONE, 2015).
